Data on 10 compounds can be found in PubChem BioAssay (NCI).

Molecules are shown by their SMILES. Compounds without any hit were thinned out: in the full panel of roughly 79,000, 15% have a hit. Unmarked numbers belong to inactive results. Activity calls are given as the source filed them. Cut-off read from the data, not from the text of the source: active = growth inhibition above about 70%; inactive = the rest.

Assay [1] is described as follows: NCI Yeast Anticancer Drug Screen. Data for the rad50 strain (AID 155).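 Note: 0% = growth of vehicle-only cultures of the same strain.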 Particulars: S. cerevisiae rad50 strain growth inhibition, active compounds read high. Put shortly:
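DNA repair mutant yeast, compound exposure, growth read-out; inhibition is taken relative to vehicle.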

Assay [2] can be described thus: NCI Yeast Anticancer Drug Screen. Data for the mec2-1 strain (AID 157). The note with it: S. cerevisiae mec2-1 strain, active compounds read high. The method, boiled down:
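Vehicle-treated cultures served as reference for growth inhibition of compound-exposed mec2-1 yeast.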

The nature of assay [3]: NCI Yeast Anticancer Drug Screen. Data for the sgs1 mgt1 strain (AID 161).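 Note: 0% = growth of cultures given vehicle only.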 The note with it: S. cerevisiae sgs1 mgt1 strain, active compounds read high. Put shortly:
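Test agents were incubated with a DNA-repair-mutant yeast strain. Growth was then read and compared against vehicle-treated controls.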

Assay [4] is described as follows: NCI Yeast Anticancer Drug Screen. Data for the cln2 rad14 strain (AID 165).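 Note: 0% = growth equal to vehicle treated cultures.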 Particulars: S. cerevisiae cln2 rad14 strain, active compounds read high. The method, boiled down: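 Each compound was tested on cln2 rad14 yeast. Inhibition of growth was calculated against vehicle-exposed controls.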
The nature of assay [5]: NCI Yeast Anticancer Drug Screen. Data for the bub3 strain (AID 167). The note with it: S. cerevisiae bub3 mutant strain, active compounds read high. Put shortly:
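In this screen, a yeast mutant lacking normal mitotic checkpoint function is challenged with compound. Relative growth versus vehicle gives the inhibition value.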

A short description of assay [6]: NCI Yeast Anticancer Drug Screen. Data for the mlh1 rad18 strain (AID 175). Particulars: S. cerevisiae mlh1 rad18 strain growth inhibition, active compounds read high. The method, boiled down: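 Vehicle-treated cultures served as the reference for growth inhibition in a yeast strain carrying DNA damage repair alterations exposed to each compound.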
Setting [7] is: at 5.0 µM (retest, dose inferred, filed as 0.5).
Where [8] appears, read: at 50.0 µM (retest, dose inferred, filed as 5.0).

With `O=[N+]([O-])/C=C/c1ccc(Cl)cc1[N+](=O)[O-]`, the growth inhibition is 97% (active) in assay [1] (setting [7]); 98% (active) in assay [1] (setting [8]); 99.2% (active) in assay [1] (at 50.0 µM); 98% (active) in assay [2] (setting [7]); 99% (active) in assay [2] (setting [8]); 99.6% (active) in assay [2] (at 50.0 µM). Further, the growth inhibition is 99% (active) in assay [3] (setting [7]); 99% (active) in assay [3] (setting [8]); 99.5% (active) in assay [3] (at 50.0 µM); 98% (active) in assay [4] (setting [7]); 97% (active) in assay [4] (setting [8]); 99.3% (active) in assay [4] (at 50.0 µM). The growth inhibition in assay [5] (setting [7]) was 99% (active); in assay [5] (setting [8]), 99% (active); in assay [5] (at 50.0 µM), 99.4% (active); in assay [6] (setting [7]) it was 96% (active); in assay [6] (setting [8]), 99% (active); in assay [6] (at 50.0 µM), 99.2% (active).

For `CN(C)C(=O)OC1C(=O)N(C)c2ccc(Cl)cc2C2(c3ccccc3)N1C2(Cl)Cl` (stereo not given), the growth inhibition in assay [1] (setting [7]) is -18%; in assay [1] (setting [8]), 62%; in assay [1] (at 50.0 µM) it was -23.3%; in assay [2] (setting [7]), 5%; in assay [2] (setting [8]), 69%; in assay [2] (at 50.0 µM) it was -14.8%. The growth inhibition was -12% in assay [3] (setting [7]); 77% (active) in assay [3] (setting [8]); -22.2% in assay [3] (at 50.0 µM); -11% in assay [4] (setting [7]); 64% in assay [4] (setting [8]); -2.85% in assay [4] (at 50.0 µM). Further, the growth inhibition in assay [5] (setting [7]) is 3%; in assay [5] (setting [8]), 74% (active); in assay [5] (at 50.0 µM), -33.4%; in assay [6] (setting [7]), -4%; in assay [6] (setting [8]), 70% (active); in assay [6] (at 50.0 µM) it was 13.8%.

For `O=[N+]([O-])c1ccc(C2C3CC4C(OOC42)C3I)cc1` (stereo not given), the growth inhibition in assay [1] (setting [7]) is 0%; in assay [1] (setting [8]) it was 20%; in assay [1] (at 50.0 µM), 23.5%; in assay [2] (setting [7]) it was 0%; in assay [2] (setting [8]), 9%; in assay [2] (at 50.0 µM), 18.1%. In addition, the growth inhibition was -4% in assay [3] (setting [7]); 12% in assay [3] (setting [8]); 32.8% in assay [3] (at 50.0 µM); -1% in assay [4] (setting [7]); -7% in assay [4] (setting [8]); -27.4% in assay [4] (at 50.0 µM). Also, the growth inhibition is 28% in assay [5] (setting [7]); 98% (active) in assay [5] (setting [8]); 97.2% (active) in assay [5] (at 50.0 µM); 0% in assay [6] (setting [7]); 27% in assay [6] (setting [8]); 31.4% in assay [6] (at 50.0 µM).

Consider `O=C1CN2CCCCC2CN1` (stereo not given), for which the growth inhibition in assay [1] (setting [7]) is -159%; in assay [1] (setting [8]), -143%; in assay [1] (at 50.0 µM) it was -13.2%; in assay [2] (setting [7]), -43%; in assay [2] (setting [8]) it was -47%; in assay [2] (at 50.0 µM), 7.9%. Moreover, the growth inhibition in assay [3] (setting [7]) was -59%; in assay [3] (setting [8]) it was -56%; in assay [3] (at 50.0 µM), -2.65%; in assay [4] (setting [7]), -58%; in assay [4] (setting [8]), -60%; in assay [4] (at 50.0 µM), 24.9%. In addition, the growth inhibition in assay [5] (setting [7]) is -73%; in assay [5] (setting [8]), -71%; in assay [5] (at 50.0 µM), 1.8%; in assay [6] (setting [7]), -137%; in assay [6] (setting [8]) it was -114%; in assay [6] (at 50.0 µM) it was 5.35%.

As for `[O-][n+]1ccccc1S`, the growth inhibition in assay [1] (setting [7]) is 99% (active); in assay [1] (setting [8]), 99% (active); in assay [1] (at 50.0 µM) it was 99.4% (active); in assay [2] (setting [7]), 100% (active); in assay [2] (setting [8]), 100% (active); in assay [2] (at 50.0 µM) it was 99.7% (active). Besides, the growth inhibition in assay [3] (setting [7]) was 100% (active); in assay [3] (setting [8]), 99% (active); in assay [3] (at 50.0 µM), 99.7% (active); in assay [4] (setting [7]), 99% (active); in assay [4] (setting [8]), 99% (active); in assay [4] (at 50.0 µM), 99.2% (active). The growth inhibition in assay [5] (setting [7]) is 99% (active); in assay [5] (setting [8]), 99% (active); in assay [5] (at 50.0 µM) it was 99.3% (active); in assay [6] (setting [7]) it was 99% (active); in assay [6] (setting [8]) it was 99% (active); in assay [6] (at 50.0 µM), 99.5% (active).

On to `COc1ccc2c(ccc3oc([N+](=O)[O-])cc32)c1`, for which the growth inhibition in assay [1] (setting [7]) was 93% (active); in assay [1] (setting [8]), 95% (active); in assay [1] (at 50.0 µM) it was 85.9% (active); in assay [2] (setting [7]), 96% (active); in assay [2] (setting [8]), 97% (active); in assay [2] (at 50.0 µM) it was 91% (active). Further, the growth inhibition was 93% (active) in assay [3] (setting [7]); 94% (active) in assay [3] (setting [8]); 79.8% (active) in assay [3] (at 50.0 µM); 97% (active) in assay [4] (setting [7]); 96% (active) in assay [4] (setting [8]); 85.2% (active) in assay [4] (at 50.0 µM). In addition, the growth inhibition is 87% (active) in assay [5] (setting [7]); 91% (active) in assay [5] (setting [8]); 68% in assay [5] (at 50.0 µM); 95% (active) in assay [6] (setting [7]); 96% (active) in assay [6] (setting [8]); 84.2% (active) in assay [6] (at 50.0 µM).

Regarding `CC(=O)OC[C@]12C[C@H](OC(=O)CC(C)C)C(C)=C[C@H]1OC1[C@H](O)[C@@H](OC(C)=O)[C@@]2(C)[C@@]12CO2`, the growth inhibition in assay [1] (setting [7]) was 97% (active); in assay [1] (setting [8]), 98% (active); in assay [1] (at 50.0 µM), 92.8% (active); in assay [2] (setting [7]), 98% (active); in assay [2] (setting [8]) it was 99% (active); in assay [2] (at 50.0 µM) it was 94.4% (active). The growth inhibition in assay [3] (setting [7]) was 99% (active); in assay [3] (setting [8]) it was 99% (active); in assay [3] (at 50.0 µM), 93.8% (active); in assay [4] (setting [7]), 97% (active); in assay [4] (setting [8]), 98% (active); in assay [4] (at 50.0 µM) it was 91.8% (active). Besides, the growth inhibition is 98% (active) in assay [5] (setting [7]); 99% (active) in assay [5] (setting [8]); 92.2% (active) in assay [5] (at 50.0 µM); 97% (active) in assay [6] (setting [7]); 98% (active) in assay [6] (setting [8]); 92.6% (active) in assay [6] (at 50.0 µM).

For the compound `CCCCCCCCCCCCCCCCOC[C@@H](COC(c1ccccc1)(c1ccccc1)c1ccccc1)O[P+](=S)OC` (stereo not given in full), the growth inhibition in assay [1] (setting [7]) is 31%; in assay [1] (setting [8]), 67%; in assay [1] (at 50.0 µM), 62.4%; in assay [2] (setting [7]) it was 20%; in assay [2] (setting [8]), 39%; in assay [2] (at 50.0 µM), 85.8% (active). Further, the growth inhibition is 18% in assay [3] (setting [7]); 55% in assay [3] (setting [8]); 86.5% (active) in assay [3] (at 50.0 µM); 36% in assay [4] (setting [7]); 29% in assay [4] (setting [8]); 77.6% (active) in assay [4] (at 50.0 µM). The growth inhibition in assay [5] (setting [7]) was 43%; in assay [5] (setting [8]), 58%; in assay [5] (at 50.0 µM), 82.4% (active); in assay [6] (setting [7]), 22%; in assay [6] (setting [8]) it was 32%; in assay [6] (at 50.0 µM) it was 91.1% (active).

Consider `O=[N+]([O-])c1ccc(NP(=S)(Nc2ccc([N+](=O)[O-])cc2)c2ccccc2)cc1`, for which the growth inhibition was 28% in assay [1] (setting [7]); 91% (active) in assay [1] (setting [8]); 93% (active) in assay [1] (at 50.0 µM); 38% in assay [2] (setting [7]); 94% (active) in assay [2] (setting [8]); 95.6% (active) in assay [2] (at 50.0 µM). In addition, the growth inhibition in assay [3] (setting [7]) was 6%; in assay [3] (setting [8]), 89% (active); in assay [3] (at 50.0 µM), 91.5% (active); in assay [4] (setting [7]) it was 56%; in assay [4] (setting [8]) it was 88% (active); in assay [4] (at 50.0 µM), 90.8% (active). For the same compound, the growth inhibition in assay [5] (setting [7]) is 64%; in assay [5] (setting [8]), 90% (active); in assay [5] (at 50.0 µM) it was 95% (active); in assay [6] (setting [7]) it was 68%; in assay [6] (setting [8]), 77% (active); in assay [6] (at 50.0 µM), 94.3% (active).

Consider `CC[CH2][Pb]([CH2]CC)([CH2]CC)[O]C(C)=O`, for which the growth inhibition is 54% in assay [1] (setting [7]); 79% (active) in assay [1] (setting [8]); 91% (active) in assay [1] (at 50.0 µM); 50% in assay [2] (setting [7]); 75% (active) in assay [2] (setting [8]); 92.7% (active) in assay [2] (at 50.0 µM). Moreover, the growth inhibition in assay [3] (setting [7]) is 100% (active); in assay [3] (setting [8]), 100% (active); in assay [3] (at 50.0 µM), 93.8% (active); in assay [4] (setting [7]), 73% (active); in assay [4] (setting [8]) it was 100% (active); in assay [4] (at 50.0 µM), 91.3% (active). For the same compound, the growth inhibition was 99% (active) in assay [5] (setting [7]); 100% (active) in assay [5] (setting [8]); 90.6% (active) in assay [5] (at 50.0 µM); 49% in assay [6] (setting [7]); 67% in assay [6] (setting [8]); 91.3% (active) in assay [6] (at 50.0 µM).
